The text below walks through data of PubChem BioAssay (NCATS).

The target of experiment [1] is Cytochrome P450 1A2 (Homo sapiens) (UniProt P05177). The experiment in a line: p450-cyp1a2 (AID 410; calls by dose curve; note: potency is the fitted concentration of half-maximal effect). Put shortly: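 Read-out is luminescence from luciferin produced by CYP1A2 demethylation of Luciferin-ME (100uM, at Km). Detection reagent stopped the 60 min NADPH-dependent reaction; signals were normalized to 57 uM furafylline.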
Cytochrome P450 1A2 (Homo sapiens), sequence (P05177 whole entry, looked up): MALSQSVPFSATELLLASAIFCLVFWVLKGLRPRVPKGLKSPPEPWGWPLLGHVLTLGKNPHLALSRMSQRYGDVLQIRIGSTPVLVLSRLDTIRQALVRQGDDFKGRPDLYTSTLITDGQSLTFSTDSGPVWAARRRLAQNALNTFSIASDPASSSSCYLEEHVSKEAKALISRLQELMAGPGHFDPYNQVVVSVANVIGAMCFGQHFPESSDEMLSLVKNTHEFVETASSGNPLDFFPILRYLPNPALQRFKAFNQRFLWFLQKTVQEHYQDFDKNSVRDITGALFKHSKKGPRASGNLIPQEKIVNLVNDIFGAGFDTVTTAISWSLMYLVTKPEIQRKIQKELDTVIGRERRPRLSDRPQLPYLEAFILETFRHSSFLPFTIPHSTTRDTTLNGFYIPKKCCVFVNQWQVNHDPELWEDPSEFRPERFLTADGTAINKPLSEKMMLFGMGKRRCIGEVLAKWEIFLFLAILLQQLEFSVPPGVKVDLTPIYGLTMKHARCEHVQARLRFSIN
Experiment [2] has as its target Glucocorticoid receptor (Homo sapiens) (UniProt P04150). The experiment is described as follows: GR-GFP Redistribution (AID 450;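 active = compounds whose dose series gives a full or clear partial fitted curve of increased nuclear translocation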; note: potency is the fitted concentration of half-maximal effect). To be noted: U2OS GR-GFP nuclear translocation, laser cytometry, 2 h.
Experiment [3] has the same target. The experiment is described as follows: GR-EFC Redistribution (AID 451; calls by dose curve; note: potency is the fitted concentration of half-maximal effect). The conditions noted are these: CHO-K1 GR-EFC translocation, beta-gal luminescence, 2 h. Put shortly: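 CHO-K1 cells stably expressing nuclear-localized β-gal enzyme acceptor and GR fused C-terminally to the enzyme donor fragment; ligand-driven nuclear translocation restores β-gal by complementation. Compounds titrated up to 46 uM final, 2 h at 37 °C; luminescence read.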

In experiment [4] the target is Mitogen-activated protein kinase 10 (Mus musculus) (UniProt Q61831). The experiment is described as follows: JNK3 AlphaScreen Assay (AID 530; active = well fitted curve in either direction with a large enough effect, not every such curve was filed as active;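 note: kinase came from lysate of stimulated human HepG2 cells; signal reports phosphorylation of biotinylated GST-cJun 1-79 at Ser73 with 10 µM ATP; series mostly up to about 57 µM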). Put shortly: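 Biotinylated GST-cJun(1-79) served as substrate for JNK3 in HepG2 lysates stimulated with IL-1beta and TNF-alpha. ATP was 10 uM final, pH 7.6. Ser73 phosphorylation was quantified by AlphaScreen (680 nm excitation).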
For orientation: In Alpha technology, singlet oxygen from a donor bead excites a nearby acceptor bead.

For experiment [5], the target named is Cytochrome P450 2C9 (Homo sapiens) (UniProt P11712). The experiment in a line: qHTS Assay for Inhibitors and Substrates of Cytochrome P450 2C9 (AID 883). Note: nearly all actives have a fitted effect of over 60% in size. Put shortly:
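Human CYP2C9 (10nM) hydroxylated Luciferin-H (100uM, at its KM) to luciferin in 25mM KPO4. Compound was preincubated 10 min at 37C, then NADPH regeneration started a 60 min reaction at 37C. Luminescence was read after detection reagent, normalized to 57uM sulphaphenazole.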

The target of experiment [6] is Cytochrome P450 2D6 (Homo sapiens) (UniProt P10635). The experiment is described as follows: qHTS Assay for Inhibitors and Substrates of Cytochrome P450 2D6 (AID 891). Note: nearly all actives have a fitted effect of over 60% in size. Note: potency is the fitted concentration of half-maximal effect. Put shortly:
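Luminescent read-out of luciferin formed by 5 nM human CYP2D6 demethylating 30 uM Luciferin-ME EGE (Km level) over 60 min at room temperature after NADPH regeneration addition. Data normalized to full inhibition by 1.43 uM quinidine.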

Experiment [7] addresses Cytochrome P450 2C19 (Homo sapiens) (UniProt P33261). The experiment in a line: qHTS Assay for Inhibitors and Substrates of Cytochrome P450 2C19 (AID 899). Note: nearly all actives have a fitted effect of over 60% in size. Note: potency is the fitted concentration of half-maximal effect. Put shortly:
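Human CYP2C19 (5nM) with Luciferin-H EGE at 10uM (its KM) in 50mM KPO4 was preincubated with compound for 10 min at 37C. NADPH regeneration started a 60 min 37C reaction. Luciferin was read by luminescence, normalized to 57uM ketoconazole.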

Experiment [8] in a line: Stat Signaling Pathway (AID 446; active = well fitted curve in either direction with a large enough effect, not every such curve was filed as active;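 note: ME-180 cervical cancer cells given 40 pM IL-6 alongside compound; SIE-controlled beta-lactamase reporter measured as 460/530 nm FRET emission ratio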). Put shortly: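 FRET read-out (405 nm excitation, 460/530 nm emission) of a beta-lactamase reporter under a STAT-inducible element in ME-180 cervical carcinoma cells. Cells with compound receive 40 pM IL-6 for 5 h. Values are normalised to AC90 stimulation and AC90 JAK-inhibitor controls.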
Experiment [9] deals with Cytochrome P450 3A4 (Homo sapiens) (UniProt P08684). The experiment is described as follows: qHTS Assay for Inhibitors and Substrates of Cytochrome P450 3A4 (AID 884). Note: potency is the fitted concentration of half-maximal effect; nearly all actives have a fitted effect of over 50% in size. Put shortly: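 Luminescent readout of luciferin produced by CYP3A4 (20 nM) dealkylation of Luciferin-PPXE, 25 uM (its KM). NADPH-driven reaction ran 60 min at RT after 10 min compound preincubation; data scaled to 57 uM ketoconazole as 100% inhibition.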
Cytochrome P450 3A4 (Homo sapiens), sequence (P08684 whole entry, looked up): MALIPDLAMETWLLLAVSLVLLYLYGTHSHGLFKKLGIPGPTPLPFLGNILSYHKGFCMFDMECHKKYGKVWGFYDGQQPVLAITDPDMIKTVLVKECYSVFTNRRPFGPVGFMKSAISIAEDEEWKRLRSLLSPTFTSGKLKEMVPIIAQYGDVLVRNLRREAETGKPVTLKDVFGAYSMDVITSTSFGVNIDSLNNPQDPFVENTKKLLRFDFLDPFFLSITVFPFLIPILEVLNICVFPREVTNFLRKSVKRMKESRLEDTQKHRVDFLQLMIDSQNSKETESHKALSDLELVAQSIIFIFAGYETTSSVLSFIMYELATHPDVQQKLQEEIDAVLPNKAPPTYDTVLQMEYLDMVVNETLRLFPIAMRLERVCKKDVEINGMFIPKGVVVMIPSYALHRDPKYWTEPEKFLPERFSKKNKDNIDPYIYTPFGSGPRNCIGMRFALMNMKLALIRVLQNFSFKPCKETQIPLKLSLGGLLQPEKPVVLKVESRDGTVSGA

The target is the same in experiment [10]. The experiment in a line: qHTS Assay for Activators of Cytochrome P450 3A4 (AID 885). Note: nearly all actives have a fitted effect of over 65% in size. Put shortly:
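Luminescent readout of luciferin formed from 25 uM Luciferin-PPXE (KM level) by 20 nM CYP3A4 in 200 mM KPO4, with 60 min NADPH-driven reaction at room temperature after 10 min compound exposure. Ketoconazole (57 uM) defined 100% inhibition.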
(In general: qHTS replaces the single test concentration by a dilution series.)

Experiment [11] concerns the target 3',5'-cyclic-AMP phosphodiesterase 4B (Homo sapiens) (UniProt Q07343). The experiment in a line: qHTS Assay for Inhibitors of PDE-IV (AID 607; active = well fitted activation curve with a large enough effect in the main read-out, with a control signal flat, not every such curve was filed as active). Put shortly: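 Cell-based read-out of cAMP via a modified cyclic nucleotide-gated channel and membrane potential dye (535/590 nm) in HEK293 cells expressing PDE4 endogenously. Compounds tested up to 22.9 uM final; 100 uM RO 20-1724 reference.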

Values without a mark were called inactive. Inconclusive results are not listed. The source made the active and inactive calls. Unless noted, calls come from the whole dose curve; as a rule, active = well fitted curve in the direction sought with a large enough effect; inconclusive = small, poorly fitted or top-dose-only effect, or another doubt; inactive = no such curve, though single readings can be large; an effect the other way counts as inactive or inconclusive.

Glucocorticoid receptor (Homo sapiens), sequence (P04150 whole entry, looked up, the tested form may be a part): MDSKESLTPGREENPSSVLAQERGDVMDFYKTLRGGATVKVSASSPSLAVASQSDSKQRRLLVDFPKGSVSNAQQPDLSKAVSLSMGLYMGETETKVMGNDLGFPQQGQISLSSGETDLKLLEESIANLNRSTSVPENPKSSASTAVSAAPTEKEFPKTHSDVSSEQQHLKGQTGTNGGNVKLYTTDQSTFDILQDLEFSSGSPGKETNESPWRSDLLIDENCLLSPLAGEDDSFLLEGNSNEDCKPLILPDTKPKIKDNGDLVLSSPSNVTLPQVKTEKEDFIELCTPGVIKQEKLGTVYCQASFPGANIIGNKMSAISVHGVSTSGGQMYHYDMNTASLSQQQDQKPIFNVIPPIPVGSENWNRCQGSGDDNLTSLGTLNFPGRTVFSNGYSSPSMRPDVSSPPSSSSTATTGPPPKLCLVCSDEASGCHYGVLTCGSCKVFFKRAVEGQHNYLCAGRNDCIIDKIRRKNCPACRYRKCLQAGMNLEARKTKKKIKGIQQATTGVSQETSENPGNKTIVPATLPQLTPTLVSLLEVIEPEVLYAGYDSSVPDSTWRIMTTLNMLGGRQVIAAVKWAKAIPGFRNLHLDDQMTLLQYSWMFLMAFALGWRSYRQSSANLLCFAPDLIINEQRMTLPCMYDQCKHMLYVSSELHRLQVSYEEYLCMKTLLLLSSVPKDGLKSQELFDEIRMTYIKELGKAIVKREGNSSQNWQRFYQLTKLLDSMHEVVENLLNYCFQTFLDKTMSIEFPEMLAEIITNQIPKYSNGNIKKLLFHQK
Cytochrome P450 2D6 (Homo sapiens), sequence (P10635 whole entry, looked up): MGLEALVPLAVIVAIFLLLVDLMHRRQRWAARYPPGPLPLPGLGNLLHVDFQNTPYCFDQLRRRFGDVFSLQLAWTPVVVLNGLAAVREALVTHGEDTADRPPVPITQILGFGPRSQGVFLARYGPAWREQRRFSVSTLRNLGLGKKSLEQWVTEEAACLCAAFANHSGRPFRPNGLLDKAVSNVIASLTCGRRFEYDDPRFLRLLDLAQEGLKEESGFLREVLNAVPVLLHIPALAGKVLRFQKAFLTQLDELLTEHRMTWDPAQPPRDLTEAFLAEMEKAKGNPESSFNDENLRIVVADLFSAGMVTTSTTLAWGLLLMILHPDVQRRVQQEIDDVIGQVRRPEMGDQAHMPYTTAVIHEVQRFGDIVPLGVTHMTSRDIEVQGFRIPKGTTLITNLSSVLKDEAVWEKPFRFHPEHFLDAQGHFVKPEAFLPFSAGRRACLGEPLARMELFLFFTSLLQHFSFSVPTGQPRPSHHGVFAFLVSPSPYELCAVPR
Cytochrome P450 2C9 (Homo sapiens), sequence (P11712 whole entry, looked up): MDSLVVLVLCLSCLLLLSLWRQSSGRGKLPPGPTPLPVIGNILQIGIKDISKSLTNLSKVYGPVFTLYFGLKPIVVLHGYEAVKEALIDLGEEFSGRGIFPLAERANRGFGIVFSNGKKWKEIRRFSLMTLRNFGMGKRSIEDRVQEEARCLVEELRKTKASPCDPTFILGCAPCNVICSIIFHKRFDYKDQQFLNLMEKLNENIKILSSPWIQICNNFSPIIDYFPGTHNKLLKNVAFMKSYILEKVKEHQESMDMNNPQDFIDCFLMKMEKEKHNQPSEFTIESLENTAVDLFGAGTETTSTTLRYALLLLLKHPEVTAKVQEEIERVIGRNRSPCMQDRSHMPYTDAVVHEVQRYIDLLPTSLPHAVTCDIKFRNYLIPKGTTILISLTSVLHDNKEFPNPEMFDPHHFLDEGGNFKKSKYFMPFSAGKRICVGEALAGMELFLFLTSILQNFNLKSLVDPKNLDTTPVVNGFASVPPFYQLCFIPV
Cytochrome P450 2C19 (Homo sapiens), sequence (P33261 whole entry, looked up): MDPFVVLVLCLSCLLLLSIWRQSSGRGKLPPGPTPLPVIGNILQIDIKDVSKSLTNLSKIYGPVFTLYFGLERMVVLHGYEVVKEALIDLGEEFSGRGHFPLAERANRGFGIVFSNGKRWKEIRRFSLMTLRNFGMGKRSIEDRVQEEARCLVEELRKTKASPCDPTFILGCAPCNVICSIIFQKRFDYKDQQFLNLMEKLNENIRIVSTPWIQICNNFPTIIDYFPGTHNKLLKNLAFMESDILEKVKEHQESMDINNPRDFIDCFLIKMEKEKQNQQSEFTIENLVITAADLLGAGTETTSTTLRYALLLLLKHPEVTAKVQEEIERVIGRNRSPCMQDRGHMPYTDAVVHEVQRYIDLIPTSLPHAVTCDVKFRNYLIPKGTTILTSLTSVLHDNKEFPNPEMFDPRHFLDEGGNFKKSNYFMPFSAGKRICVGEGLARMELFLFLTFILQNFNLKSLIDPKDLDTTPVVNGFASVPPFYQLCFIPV
3',5'-cyclic-AMP phosphodiesterase 4B (Homo sapiens), sequence (Q07343 whole entry, looked up): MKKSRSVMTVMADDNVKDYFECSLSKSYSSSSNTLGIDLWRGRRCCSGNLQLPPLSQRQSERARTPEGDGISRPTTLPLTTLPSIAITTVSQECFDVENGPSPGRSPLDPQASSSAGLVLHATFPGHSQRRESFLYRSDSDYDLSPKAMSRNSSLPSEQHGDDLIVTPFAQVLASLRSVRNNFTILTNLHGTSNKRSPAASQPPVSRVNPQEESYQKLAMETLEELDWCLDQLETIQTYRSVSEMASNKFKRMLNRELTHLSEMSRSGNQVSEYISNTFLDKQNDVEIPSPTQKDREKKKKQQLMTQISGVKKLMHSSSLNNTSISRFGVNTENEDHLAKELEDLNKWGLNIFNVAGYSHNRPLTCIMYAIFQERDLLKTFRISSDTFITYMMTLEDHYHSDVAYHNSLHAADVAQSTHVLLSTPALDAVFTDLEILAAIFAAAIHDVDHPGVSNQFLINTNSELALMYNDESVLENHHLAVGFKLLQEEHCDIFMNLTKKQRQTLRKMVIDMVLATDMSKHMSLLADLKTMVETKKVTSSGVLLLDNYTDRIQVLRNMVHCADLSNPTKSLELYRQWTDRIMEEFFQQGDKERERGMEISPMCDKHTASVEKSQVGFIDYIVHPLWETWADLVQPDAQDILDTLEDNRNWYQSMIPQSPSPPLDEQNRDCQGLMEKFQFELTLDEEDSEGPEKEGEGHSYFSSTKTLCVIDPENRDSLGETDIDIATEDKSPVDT

On to `C=C1C/C(=C\C)C(=O)O[C@@H]2CCN3CC=C(COC(=O)[C@]1(C)O)[C@H]23`, for which the Potency result in experiment [1], in experiment [5], in experiment [6] and in [7] was “inactive” in each case. Moreover, the Potency in experiment [2] and in [3] was more than 46 µM throughout. Besides, the compound was called inactive in experiment [4].

As to `C[C@@]12CC[C@H](O)C[C@@H]1CC[C@H]1[C@H]2C[C@@H](O)[C@]2(C)[C@@H](C3=CC(=O)OC3)CC[C@@]12O`, the Potency entry in experiment [1], in experiment [5], in experiment [6] and in [7] was “inactive” each time. Also, the Potency in experiment [2] and in experiment [3] was more than 46 µM throughout. Besides, the result in experiment [4] was inactive.

With `O=CN1C[C@H]2C[C@@H](C1)c1cccc(=O)n1C2`, the Potency entry in experiment [1], in experiment [5], in experiment [6] and in experiment [7] was “inactive” in each case. The Potency in experiment [2] and in experiment [3] was more than 46 µM in each case. For the same compound, the result in experiment [4] was inactive.

For `O=C1C2CCN(CC2)[C@@H]1Cc1ccc2ccccc2c1O`, the compound was called inactive in experiment [8]. The Potency in experiment [2] was more than 20.6 µM.

As to `C[N+]1(C)[C@@H]2CC(OC(=O)[C@@H](CO)c3ccccc3)C[C@@H]1[C@H]1O[C@H]12` (some centres undefined), in experiment [8], the outcome was inactive. Further, the results for the Potency in [2] and in experiment [3] were more than 46 µM and more than 9.22 µM, respectively.

Consider `C[C@@H](Cc1cccc(C(F)(F)F)c1)NCCCc1ccccc1`, for which the Potency is 3.98 µM (active) in [1]; more than 46 µM in experiment [2]; more than 46 µM in experiment [3]; 5.01 µM (active) in experiment [9]; 0.0126 µM (active) in experiment [6]; 1.26 µM (active) in [7]. In experiment [4], the compound was called inactive. In addition, the Potency entry in experiment [10] was “inactive”.

With `CCCCOCCCn1c(N)c(C(=O)OCCOC)c2nc3ccccc3nc21`, in [8], the outcome was inactive. For the same compound, in [2], the Potency was more than 20.6 µM.

`NC(N)=Nc1ccc2[nH]c3c(c2c1)C[C@]1(O)[C@@H]2Cc4ccc(O)c5c4[C@]1(CCN2CC1CC1)[C@H]3O5`: the Potency in experiment [2] and in experiment [3] was more than 46 µM throughout. The Potency entry in [10] is “inactive”.

For the compound `O=c1cccc2n1C[C@H]1C[C@@H]2CN(CCO)C1`, the Potency is 15.8 µM (active) in [1], more than 46 µM in experiment [2] and more than 46 µM in [3]. Further, the call in experiment [4] and in experiment [11] was inactive. Also, the Potency result in experiment [5], in [6] and in [7] was “inactive” each time.

With `C=C(C)[C@H]1Cc2c(ccc3c2O[C@H]2COc4cc(OC)c(OC)cc4[C@@H]2C3=O)O1`, the Potency in experiment [2] is more than 46 µM; in experiment [3] it was more than 46 µM; in experiment [7], 2.51 µM (active). Also, the outcome in experiment [4] and in experiment [11] was inactive.

For the compound `C=CCCN1C[C@@H]2C[C@H](C1)c1cccc(=O)n1C2`, the Potency entry in [1], in experiment [5], in [6] and in [7] was “inactive” in each case. The Potency in [2] and in experiment [3] was more than 46 µM throughout. The outcome in experiment [4] was inactive.
